Data on eleven substances can be found in ChEMBL document CHEMBL1201862, “PubChem BioAssay data set” (2004).

Among all 58,000 sequences or so, about 4,000 (6.9%) were called active. Rule as the data show it: active = GI50 up to about 1.1 µM and inactive = higher. Not all results are given here. Measured potencies and affinities stand elsewhere.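 These data come from cells grown in 96-well plates and exposed to compound for 48 hours at five concentrations. Here, GI50 denotes the concentration required for 50% inhibition of growth.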

The assay has as its system SF-295. Kind of assay: NCI tumour cell line growth inhibition, 48 h.
In the case of “mu-(1,7-nanodiamine-N,N')bis-(cis-aminedichloroplatimum (II)), CHEMBL2146215”, the GI50 worked out at 14.3 µM.

“[Bis(aminomethyl)tetramethylenesilane]dichloropaltinum(II), CHEMBL2146205” had a GI50 of 27.7 µM.

As to “[Bis(aminomethyl)pentamethylenesilane]tetrachloropaltinum(IV), CHEMBL2146204”, the GI50 came out at 3.3 µM.

The substance “[Bis(aminomethyl)dimethylsilane]tetrachloroplatinum(IV), CHEMBL2146190” displayed a GI50 of 4.39 µM.

With “[Bis(aminomethyl)pentamethylenesilane]dichloropaltinum(II), CHEMBL2146202”, the GI50 amounted to 2.65 µM.

As for “cis-Bis[[(trimethylsilyl)methyl]amino]tetrachloroplatinum(IV), CHEMBL2146191”, the GI50 worked out at 13.7 µM.

In the case of “[Bis(aminomethyl)tetramethylenesilane]tetrachloropaltinum(IV), CHEMBL2146189”, the GI50 was found to be 5.25 µM.

The substance “[Bis(aminomethyl)ethylmethylsilane]tetrachloroplatinum(IV), CHEMBL2146192” yielded a GI50 of 3.17 µM.

Turning to “[Bis(aminomethyl)dimethylsilane]dichloroplatinum (II), CHEMBL2146201”, the GI50 was 11.9 µM.

Substance CISPLATIN, CHEMBL11359 came in with a GI50 of 0.912 µM.

On to “[Bis(aminomethyl)diethylsilane]tetrachloroplatinum(IV), CHEMBL2146203”, for which the GI50 came to 3.37 µM.
